Laboratory results from PubChem BioAssay (EPA / NIEHS).
Results filed as inconclusive are left out. Activity calls are given as the source filed them. Rule for the calls: active = hit-call score of the fitted dose curve at least 0.9, where 1 is the maximum; inconclusive = response in the unintended direction; inactive = score below 0.9.

How the values were obtained:
[1] = ACEA_AR_agonist_AUC_viability: ACEA Biosciences xCELLigence Real-Time Cell Analysis on Androgen Receptor Agonism for Viability (AID 2283775);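 for AC50: viability read 80 hours after compound addition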
Procedure, shortened: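 Read-out is area under the impedance curve at 80 h post-dose in 22Rv1 cells, with DMSO as baseline and signal loss taken as reduced viability. Compounds ran in duplicate from 100 uM final.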

[2] = ACEA_AR_antagonist_AUC_viability: ACEA Biosciences xCELLigence Real-Time Cell Analysis on Androgen Receptor Antagonism for Viability (AID 2283776);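 note: 22Rv1 human prostate cancer cells growing on impedance electrode plates; area under impedance growth curve at 80 h after dosing as viability; hits lower the growth signal relative to DMSO meaning cytotoxicity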
Procedure, shortened: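 22Rv1 prostate cells, continuous dosing up to 100 uM final (0.5% DMSO max), duplicate plates. Growth measured by impedance; AUC at 80 h, loss of signal vs DMSO.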

[3] = ACEA_ER_AUC_viability: ACEA Biosciences xCELLigence Real-Time Cell Analysis on Estrogen Receptor Agonism for Viability (AID 2283782);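 note: continuous compound exposure with impedance area under curve over 80 h; hit means loss of impedance signal meaning reduced cell growth or viability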
Procedure, shortened: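 T-47D human breast cells in phenol red-free RPMI1640 with 10% charcoal-stripped FBS were dosed with an 8-point 1:4 dilution series from 100 uM top final concentration, in duplicate. Impedance-based growth was followed for 80 h; AUC analysed versus DMSO.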

[4] = STM_H9_NormalizedViability: Cytotoxicity Assessment at 120 hours in the Stemina devTOX quickPredict H9 human embryonic stem cell (hESC)-based Assay (AID 2283784)
Procedure, shortened: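 Chemicals are tested blinded on H9 human embryonic stem cells in the pluripotent state, with medium exchanged daily. After background correction, fluorescence from CellTiter-Fluor is scaled against 0.1% DMSO wells, and decreases are scored.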

AR (gene 367) = AR (gene 367) (UniProt P10275); test: ACEA_AR_agonist_80hr: ACEA Biosciences xCELLigence Real-Time Cell Analysis on Androgen Receptor Agonism for Proliferation (AID 2283783);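 note: hits increase impedance growth signal above DMSO baseline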
Procedure, shortened: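 22Rv1 human prostate cancer cells were seeded after preconditioning in assay medium and monitored overnight, then dosed in an eight-point 1:4 dilution series from 100 uM (≤0.5% DMSO). Impedance-based growth was read at 80 h, gain-of-signal versus DMSO.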

Chain of AR (gene 367) (P10275 whole entry, looked up): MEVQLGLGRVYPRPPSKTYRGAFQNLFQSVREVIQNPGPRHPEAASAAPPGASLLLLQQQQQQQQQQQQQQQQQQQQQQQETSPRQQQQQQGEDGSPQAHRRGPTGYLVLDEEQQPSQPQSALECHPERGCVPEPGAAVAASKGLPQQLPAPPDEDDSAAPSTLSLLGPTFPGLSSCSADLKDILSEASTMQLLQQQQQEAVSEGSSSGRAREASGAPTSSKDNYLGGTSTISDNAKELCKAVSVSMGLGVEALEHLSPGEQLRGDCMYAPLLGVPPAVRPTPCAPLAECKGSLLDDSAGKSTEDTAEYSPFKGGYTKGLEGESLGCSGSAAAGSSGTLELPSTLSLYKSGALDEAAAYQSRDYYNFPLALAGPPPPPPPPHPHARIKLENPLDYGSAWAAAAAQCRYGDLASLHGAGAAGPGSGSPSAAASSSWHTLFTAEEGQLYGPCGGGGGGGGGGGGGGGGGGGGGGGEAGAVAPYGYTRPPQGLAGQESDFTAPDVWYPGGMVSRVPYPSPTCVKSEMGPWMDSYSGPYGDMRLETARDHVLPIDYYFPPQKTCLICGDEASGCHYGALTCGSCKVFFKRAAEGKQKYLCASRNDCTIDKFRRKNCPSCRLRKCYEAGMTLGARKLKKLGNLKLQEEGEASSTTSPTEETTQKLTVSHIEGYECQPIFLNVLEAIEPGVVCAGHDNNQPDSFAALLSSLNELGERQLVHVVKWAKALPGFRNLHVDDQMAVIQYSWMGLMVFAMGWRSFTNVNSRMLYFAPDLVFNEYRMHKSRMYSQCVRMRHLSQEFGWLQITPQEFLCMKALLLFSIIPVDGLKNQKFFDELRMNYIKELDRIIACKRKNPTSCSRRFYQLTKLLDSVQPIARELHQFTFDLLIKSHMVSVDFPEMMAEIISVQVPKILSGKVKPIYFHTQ

CCNc1nc(Cl)nc(NC(C)C)n1
outcome [1]: inactive
outcome [2]: inactive
outcome [3]: inactive
outcome [4]: inactive

CCOC(=O)CC(SP(=S)(OC)OC)C(=O)OCC (stereo not given)
AC50 [1]: 92.5 µM (active)
AC50 [2]: 85.1 µM (active)
AC50 [4]: 78.9 µM (active)

O=C(O)c1nc(Cl)ccc1Cl
outcome [1]: inactive
outcome [2]: inactive
outcome [3]: inactive

COC(=O)c1ccccc1C(=O)OC
outcome [2]: inactive
outcome [3]: inactive
outcome [4]: inactive

CN(C)C(=S)SSC(=S)N(C)C
AC50 [1]: 20 µM (active)
AC50 [2]: 22.6 µM (active)
AC50 [3]: 91 µM (active)
outcome (AR (gene 367)): inactive
AC50 [4]: 50 µM (active)

Cc1ccc(-c2c(Cl)nc(C#N)n2S(=O)(=O)N(C)C)cc1
AC50 [1]: 19.2 µM (active)
AC50 [2]: 16.1 µM (active)
outcome (AR (gene 367)): inactive

CCc1nn(C)c(C(=O)NCc2ccc(C(C)(C)C)cc2)c1Cl
AC50 [1]: 25.3 µM (active)
AC50 [2]: 19.4 µM (active)
outcome [3]: inactive
AC50 [4]: 2.12 µM (active)

O=C(Nc1ccccc1)Nc1ccnc(Cl)c1
AC50 [1]: 39.1 µM (active)
AC50 [2]: 30.8 µM (active)
AC50 [3]: 81.3 µM (active)

N#Cc1nn(-c2c(Cl)cc(C(F)(F)F)cc2Cl)c(N)c1S(=O)C(F)(F)F (stereo not given)
AC50 [1]: 40.6 µM (active)
AC50 [2]: 31.2 µM (active)
AC50 [3]: 83.3 µM (active)
AC50 [4]: 66.1 µM (active)

CC(C)C1(C)N=C(c2nc3ccccc3cc2C(=O)O)NC1=O (stereo not given)
outcome [2]: inactive

Cc1cc(Cl)ccc1OCC(=O)O
outcome [1]: inactive
outcome [2]: inactive
outcome (AR (gene 367)): inactive

CCOC(=O)C(Cl)Cc1cc(-n2nc(C)n(C(F)F)c2=O)c(F)cc1Cl (stereo not given)
outcome [1]: inactive
outcome [3]: inactive

CCON=C(CC)C1=C(O)CC(c2c(C)cc(C)cc2C)CC1=O (stereo not given)
outcome [1]: inactive
outcome [2]: inactive
outcome [3]: inactive

CC1COC(Cn2cncn2)(c2ccc(Oc3ccc(Cl)cc3)cc2Cl)O1 (stereo not given)
AC50 [1]: 44.8 µM (active)
AC50 [2]: 30.3 µM (active)
AC50 [3]: 83.2 µM (active)
AC50 [4]: 6.39 µM (active)

N#Cc1cc(Br)c(O)c(Br)c1
AC50 [1]: 59.6 µM (active)
AC50 [2]: 52.1 µM (active)
outcome (AR (gene 367)): inactive

CCNc1nc(Cl)nc(NCC)n1
outcome [1]: inactive
outcome [2]: inactive
outcome [4]: inactive

CNC(=O)ON=CC(C)(C)SC
outcome [2]: inactive

Fc1ccc(Oc2ccnc3cc(Cl)cc(Cl)c23)cc1
AC50 [1]: 76.3 µM (active)
AC50 [2]: 60 µM (active)
AC50 [3]: 80.2 µM (active)

CC1=C(C(=O)Nc2ccccc2)SCCO1
outcome [2]: inactive
outcome (AR (gene 367)): inactive

CNC(=S)S
outcome [1]: inactive
outcome [2]: inactive
outcome [3]: inactive

COc1nc(NC(C)C)nc(NC(C)C)n1
outcome [4]: inactive

C=CCC1=C(C)[C@@H](OC(=O)[C@@H]2[C@@H](C=C(C)C)C2(C)C)CC1=O
AC50 [1]: 66.9 µM (active)
AC50 [2]: 61.3 µM (active)
AC50 [3]: 89.8 µM (active)
outcome [4]: inactive

CCCCNC(=O)n1c(NC(=O)OC)nc2ccccc21
AC50 [1]: 45.6 µM (active)
AC50 [2]: 61.6 µM (active)
AC50 [3]: 18.1 µM (active)
outcome (AR (gene 367)): inactive
AC50 [4]: 7.21 µM (active)
